Source: PubChem BioAssay (several laboratories)
D1 allo mod = allosterically modulates the human D1 dopamine receptor; P21728; HEK293 D1, CRE-luciferase, dopamine EC30 potentiation; actives deviate in either direction; B-score at 10 µM; 58,000 tested, 5.9% active; AID 641;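 active = luminescence count or its row- and column-corrected plate score outside the 99.7% band of the plate's sample wells, on either side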
CYP2C9 activ = CYP2C9 (human) activation | recombinant CYP2C9, luciferin-H conversion, luminescence; hits give high values; factor 1 = untreated enzyme, 0 = blocked | AID 1024 | 96,000 tested, 1.4% active | activation factor at 5 µM | P11712;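 active = activation factor of 2 or more for CYP2C9 at a 5 µM dose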
CYP2C19 inhib = inhibitors of human CYP2C19 | 96,000 tested, 21% active | CYP2C19 Supersomes, luciferin-H EGE luminescence, 30 min | inhibition, % at 5 µM | AID 778 | P33261;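 active = CYP2C19 inhibition above a set limit at 5 µM in the primary screen, cut at about 50% in these data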
CYP2C9 inh = human CYP2C9 inhibition. CYP2C9 Supersomes, luciferin-H conversion, luminescence. AID 777. P11712. 96,000 tested, 20% active. inhibition, % at 5 µM;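 active = blocking of liver enzyme CYP2C9 beyond about 50% at 5 µM, limit read from the data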
hDAT+cocaine = human DAT dopamine uptake with cocaine, either direction | LLC-PK1 hDAT cells, [14C]-dopamine uptake with cocaine IC80; actives deviate in either direction | 110,000 tested, 1.3% active | B-score at 10 µM;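 active = Z score or B-score, a plate-position-corrected score, falls beyond the plate's 99.7% confidence bounds, in either direction; inactive = both scores lie inside the 99.7% bounds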
Target sequence (Q01959 whole entry, looked up): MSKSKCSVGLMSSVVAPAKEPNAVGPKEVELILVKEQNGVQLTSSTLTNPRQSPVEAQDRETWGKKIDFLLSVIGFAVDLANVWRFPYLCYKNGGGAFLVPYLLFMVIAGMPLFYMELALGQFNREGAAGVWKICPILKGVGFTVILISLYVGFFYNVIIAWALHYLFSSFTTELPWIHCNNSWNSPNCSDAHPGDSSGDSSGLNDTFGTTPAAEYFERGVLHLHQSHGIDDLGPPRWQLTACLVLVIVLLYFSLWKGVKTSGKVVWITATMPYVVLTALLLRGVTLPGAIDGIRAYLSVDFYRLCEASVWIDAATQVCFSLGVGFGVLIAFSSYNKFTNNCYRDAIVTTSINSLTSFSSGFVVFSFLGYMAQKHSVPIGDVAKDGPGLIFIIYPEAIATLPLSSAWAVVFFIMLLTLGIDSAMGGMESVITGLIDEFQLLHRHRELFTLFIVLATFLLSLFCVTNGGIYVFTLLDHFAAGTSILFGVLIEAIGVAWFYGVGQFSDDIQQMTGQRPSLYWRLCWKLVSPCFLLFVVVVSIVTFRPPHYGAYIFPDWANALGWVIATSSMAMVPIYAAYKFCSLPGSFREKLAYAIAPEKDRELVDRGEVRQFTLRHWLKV
CYP2C19 act = activators of human cytochrome P450 2C19. 96,000 tested, under 10 active. recombinant CYP2C19, luciferin-H EGE luminescence; hits give high values; 0 = fully inhibited enzyme, 1 = untreated enzyme. activation factor at 5 µM. P33261;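 active = activation factor of at least 2 at 5 µM in the primary screen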
Of the large screens only hits and unclear results are named; the others gave an inactive call. Shown are actives, neighbours in structure and some others; about 28% of the full set was active somewhere.

CC1=CC(C)(C)N(S(=O)(=O)c2ccc(C)cc2)c2ccccc21	CYP2C9 inh 62 (no result: D1 allo mod)
Cc1cccc2cc(CN(Cc3nnnn3Cc3ccco3)C3CCCC3)c3nnnn3c12	CYP2C19 inhib 92.3, CYP2C9 inh 93.8, hDAT+cocaine -7.43
CC(C)C(=O)N(c1ccc2oc(=O)sc2c1)S(=O)(=O)c1ccccc1	none (no result: D1 allo mod)
O=S(=O)(NCC1CCCO1)c1ccc(S(=O)(=O)N(Cc2ccc(F)cc2)C2CCCCC2)cc1 (stereo not given)	none (no result: D1 allo mod, CYP2C9 activ, CYP2C19 inhib, CYP2C9 inh, CYP2C19 act)
O=S(=O)(Nc1ccc2c(c1)OCO2)c1ccc(Br)s1	CYP2C19 inhib 78, CYP2C9 inh 96
Cc1ccc(-c2nnc3ccc(SCC(=O)Nc4cc(C)on4)nn23)cc1	CYP2C9 inh 50.2
O=C1C2ON(c3ccccc3)C(c3ccncc3)C2C(=O)N1c1ccc(N2CCOCC2)cc1 (stereo not given)	none
CNC(=S)NNC(=O)c1cccn(Cc2cccc(Cl)c2)c1=O	none (no result: D1 allo mod)
C=CCn1c(N)cc(=O)nc1SCC(=O)Nc1ccc2ccccc2c1	none (no result: D1 allo mod, CYP2C9 activ, CYP2C19 inhib, CYP2C9 inh, CYP2C19 act)
COCCn1nnnc1C(CC(C)C)N1CCN(c2cccc(OC)c2)CC1 (stereo not given)	CYP2C19 inhib 81, CYP2C9 inh 75
O=C(COc1ncnc2ccccc12)NCCC1=CCCCC1	CYP2C19 inhib 54
COc1ccc(C2CC(c3ccc(F)cc3)Nc3nc(N)nn32)cc1OC (stereo not given)	none (no result: D1 allo mod)
O=C(NCc1ccccn1)Nc1cccc(Cl)c1	none
Cn1c(SCc2nc3ccccc3n2CCO)nc2ccccc21	none
Cc1onc(-c2ccccc2)c1C(=O)Nc1ccncc1	CYP2C19 inhib 92, CYP2C9 inh 90
COc1ccc(C(=O)/C=C/Nc2ccc([N+](=O)[O-])cc2C)c(OC)c1	none (no result: D1 allo mod)
C(=N\n1cnnc1)/c1cccn1-c1ccccc1	none (no result: D1 allo mod)
C#CCOC(=O)CCC(=O)NCCc1ccccc1	CYP2C19 inhib 67.3
Cc1ccc(C(=O)Nc2ccccc2N2CCN(C(=O)C(C)C)CC2)cc1	none
COC(=O)c1cccc(NC(=O)CCCOc2cccc(C)c2)c1	CYP2C19 inhib 76, CYP2C9 inh 58 (no result: D1 allo mod)
COc1ccc(NC(=O)CSc2nnc(CCC(=O)Nc3ccc(C)c(Cl)c3)n2C)cc1	CYP2C9 inh 66 (no result: D1 allo mod)
COc1ccc2nc(NC(=O)C3CCN(S(=O)(=O)c4cccs4)CC3)sc2c1	CYP2C19 inhib 84.1, CYP2C9 inh 67.0, hDAT+cocaine 2.81 (no result: D1 allo mod)
O=C(Cn1c(CO)nc2ccccc21)Nc1cc(C(F)(F)F)ccc1N1CCOCC1	CYP2C9 inh 52.8
c1ccc(-c2nc(-n3ccnc3)nc(-n3ccnc3)n2)cc1	CYP2C19 inhib 56
Cn1cnnc1SC(C(=O)Nc1cccc(C(F)(F)F)c1)c1ccccc1 (stereo not given)	CYP2C19 inhib 70.6, CYP2C9 inh 73.3 (no result: D1 allo mod)
Cc1nccc2[nH]c(=O)c(C(=O)NCCCN(C)C3CCCCC3)cc12	none
FC(F)(F)c1cccc(Cn2nnnc2-c2ccc(Cl)cc2)c1	CYP2C19 inhib 92.3, CYP2C9 inh 61.3 (no result: D1 allo mod)
COc1ccccc1NC(=O)CSc1nnc(-c2ccccn2)n1Cc1ccco1	CYP2C9 inh 77
Cc1noc(C)c1COc1cccc(C(=O)OC(C)C(=O)Nc2ccc3c(c2)OCO3)c1 (stereo not given)	CYP2C9 inh 81 (no result: D1 allo mod)
COc1ccc(OC)c(C(c2nnnn2CCc2ccccc2)N2CCC(C(N)=O)CC2)c1 (stereo not given)	none
COC(=O)CSc1nc(C)c(C(C)=O)cc1C#N	none
CCc1nnc(NC(=O)CSc2nnc(-c3ccoc3C)n2-c2ccc(C)cc2)s1	CYP2C19 inhib 63.5, CYP2C9 inh 65.8
CCCOc1ccc(N2C(=O)C3ON(c4ccccc4)C(c4ccc(O)c(OC)c4)C3C2=O)cc1 (stereo not given)	none (no result: hDAT+cocaine)
CC(C)CCn1c(N2CCOCC2)nc2c1c(=O)n(CC(N)=O)c(=O)n2C	none
CCOC(=O)c1c(NC(=O)c2ccoc2C)sc(C(=O)N(C)C)c1C	CYP2C19 inhib 57.2, CYP2C9 inh 83.4 (no result: D1 allo mod)
N#CC1=C(SCc2ccccc2)NC(=O)CC1c1cccc(O)c1 (stereo not given)	CYP2C19 inhib 78.2, CYP2C9 inh 61.9
CCOC(=O)N1CCN(C(=O)c2cnn3c(C)c(Cc4ccc(C)cc4)c(C)nc23)CC1	none (no result: hDAT+cocaine)
c1ccc(CC2CCN(C3=Nc4cccc5cccc3c45)CC2)cc1	CYP2C19 inhib 87 (no result: D1 allo mod, hDAT+cocaine)
CC(C)(C)c1ccc(C(=O)Nc2nonc2-c2nc3ccccc3[nH]2)cc1	none
C=CCSc1nnc(-c2ccc(Cl)cc2Cl)o1	CYP2C19 inhib 84.2 (no result: hDAT+cocaine)
CC1(C)CC(=O)C=C(c2ccc3c(c2)OCO3)C1	none (no result: D1 allo mod, CYP2C9 activ, CYP2C19 inhib, CYP2C9 inh, CYP2C19 act)
COCCN1C(=O)c2oc3ccccc3c(=O)c2C1c1cccc(O)c1 (stereo not given)	CYP2C19 inhib 55
CCn1cc(Cl)c(C(=O)Nc2nc3ccccc3n2CCN2CCCCC2)n1	none
Cc1ccccc1-n1c(-c2ccncc2)n[nH]c1=S	CYP2C19 inhib 54
O=C1CC(SCCc2nc3ccccc3[nH]2)C(=O)N1c1ccc(Cl)cc1 (stereo not given)	none (no result: D1 allo mod)
CC(=O)N=C1SC2CS(=O)(=O)CC2N1c1ccccc1Cl (stereo not given)	none
Cc1cc(C)nc(SCC(=O)c2ccc(O)cc2O)n1	none
CC(C)(Oc1ccc(Cl)cc1)C(=O)NCCCn1ccnc1	CYP2C19 inhib 100.1, CYP2C9 inh 87.0 (no result: D1 allo mod)
Cc1ccc(CNc2ccc(N3CCOCC3)cc2)s1	CYP2C19 inhib 65
Cc1ccc(C2C3=C(CC(C)(C)CC3=O)Nc3onc(C)c32)cc1 (stereo not given)	CYP2C19 inhib 99, CYP2C9 inh 56 (no result: D1 allo mod)
O=C(c1ccc(N2C(=O)C3CC=C(Cl)CC3C2=O)cc1)N1CCCCC1 (stereo not given)	none (no result: D1 allo mod)
O=C(O)c1c2c(nc3ccc(S(=O)(=O)N4CCC(C(=O)NC5CCCC5)CC4)cc13)CCCCC2	CYP2C9 inh 51.8 (no result: D1 allo mod)
COc1ccc(S(=O)(=O)Nc2ccc3c(c2)OCO3)cc1	CYP2C19 inhib 93, CYP2C9 inh 56 (no result: D1 allo mod)
Cn1ccnc1-c1nnn(-c2ccc(Cl)c(Cl)c2)n1	none (no result: D1 allo mod, CYP2C9 activ, CYP2C19 inhib, CYP2C9 inh, CYP2C19 act)
CNc1nc(NCCOC23CC4CC(CC(C4)C2)C3)nc(OCC(F)(F)F)n1	none (no result: D1 allo mod)
CC(=O)/C=C1/SC(CC(=O)O)C(=O)N1c1ccccc1 (stereo not given)	none (no result: D1 allo mod, CYP2C9 activ, CYP2C19 inhib, CYP2C9 inh, CYP2C19 act)
Cc1ccc2nsnc2c1S(=O)(=O)N1CCN(CCc2ccccc2)CC1	D1 allo mod -4.65, CYP2C19 inhib 91.5, hDAT+cocaine 4.34
COc1ccc(NC(=O)CSc2nnc(-c3ccccn3)n2N)cc1	hDAT+cocaine 2.5
CCOC(=O)c1ccc(NC(=O)CC2C(=O)N(c3ccc(F)cc3)C(=O)N2CCCOC)cc1 (stereo not given)	none
